Pf Dd2 growth: P. falciparum Dd2 growth inhibitors, primary screen, SYBR Green fluorescence, single dose replicates; 72 h; active compounds read low; activity change, % at 10 µM; actives 2.3% (n = 94,000); in the data active means activity change below about -80%; inconclusive means no clear call, values can overlap the other calls
C diff growth: C. difficile growth inhibitors, primary screen, HTS; actives 0.25% (n = 86,000); growth activity, negative = inhibition, % at 16 µg/mL (by protocol); AID 1259249, 2017; Clostridium difficile clinical isolate growth, OD600, 24 h; active compounds read low;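 active means mean growth activity at or below -80% and every replicate also at or below -80%; inconclusive means mean at or below -80% but some replicate above -80%; inactive means mean growth activity above -80%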;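 further: 0% = DMSO wells and -100% = levofloxacin 16 µg/mL wells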
T cruzi growth-1: T. cruzi intracellular proliferation inhibitors, primary screen, cell-based, beta-gal Tulahuen parasites, NIH3T3 host, luminescence; actives 5.9% (n = 77,000); inhibition, % at 8.34 µM; T. cruzi beta-gal in NIH3T3, GalScreen luminescence, 90 h;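 active means mean inhibition above about 93%, with at least 55% of replicates each passing it, limit read from the data, passing the limit was not always enough; inconclusive means only one of those two conditions holds; inactive means neither condition holds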
T cruzi growth-2: T. cruzi intracellular proliferation inhibitors, confirmation, cell-based, NIH3T3 host, beta-gal parasite, luminescence, cherry-pick | shares compounds with T cruzi growth-1 | T. cruzi beta-gal in NIH3T3, GalScreen luminescence, 90 h | inhibition, % at 8.35 µM | actives 72% (n = 5,600) | AID 651739, 2012;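 active means mean replicate inhibition above about 95% and at least 55% of replicates individually reaching it, limit read from the data; inconclusive means only one of the two criteria is met; inactive means neither criterion is met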
T cruzi growth-3: inhibitors of intracellular T. cruzi replication, confirmation, NIH3T3 host cells, beta-gal parasites, cherry-pick, set 2; shares compounds with T cruzi growth-1; T. cruzi beta-gal in NIH3T3, GalScreen luminescence, 90 h; inhibition, % at 2.09 µM; actives 21% (n = 5,600); AID 651740, 2012;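 active means mean inhibition above about 95%, with at least 55% of replicates also reaching it, limit read from the data; inconclusive means meets just one of the two conditions; inactive means meets neither condition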;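 further: plate controls were neutral control median for no effect and positive control median for full effect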
3T3 cytotox: cytotoxicity in mouse NIH/3T3 fibroblasts, confirmation, cytotoxicity control for T. cruzi proliferation inhibitor project, cell-based, cherry-pick, single point; shares compounds with T cruzi growth-1; NIH/3T3 viability, CellTiter-Glo ATP luminescence, 90 h; cytotoxicity (signal decrease), % at 8.35 µM; actives 14% (n = 5,600);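 active means mean signal decrease across replicates above about 35% based on untreated-well scatter, with enough replicates individually passing, limit read from the data; inconclusive means no rule stated though some were filed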;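 further: 0% = median of neutral control wells and 100% = median of positive control wells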
3T3 cytotox 2: NIH/3T3 fibroblast cytotoxicity, confirmation, cytotoxicity control, cell-based, cherry-pick, single point, set 2; NIH/3T3 viability, CellTiter-Glo ATP luminescence, 90 h; AID 651744, 2012; actives 56% (n = 5,600); inhibition, % at 24.9 µM; shares compounds with T cruzi growth-1;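 active means mean loss of cell viability signal at or above a set limit, and enough replicates individually reaching it; inconclusive means meets only the mean limit or only the replicate share; inactive means meets neither condition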;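 further: 0% = median of neutral control wells and 100% = median of positive control wells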
Active calls of the source: *; ? = inconclusive; . = not tested or not shown. In the library only some 6.7% were active in any assay of this set; here they are far more common.

SMILES	Pf Dd2 growth	C diff growth	T cruzi growth-1	T cruzi growth-2	T cruzi growth-3	3T3 cytotox	3T3 cytotox 2
N#C[C@@H]1[C@H](c2ccccc2-c2ccccc2F)[C@@H](CO)N1C(=O)C1CCC1	-41	-3	.	.	.	.	.
C[C@H]1CCCCO[C@H](CN(C)S(=O)(=O)c2ccc(Cl)cc2)[C@@H](C)CN([C@@H](C)CO)C(=O)c2cc(NC(=O)Nc3ccc(C(F)(F)F)cc3)ccc2O1	-72	1	75	.	.	.	.
CCCNC(=O)Nc1ccc2c(c1)C(=O)N(C)C[C@@H](OC)[C@@H](C)CN(Cc1cncnc1)[C@H](C)CO2	8	-3	12	.	.	.	.
C[C@@H]1CCCCO[C@H](CN(C)C(=O)NC2CCCCC2)[C@H](C)CN([C@@H](C)CO)C(=O)c2cc(NC(=O)CCCN(C)C)ccc2O1	-12	-1	46	.	.	.	.
CCc1cnc(N2[C@@H](C#N)[C@H](c3ccc(C#CC(C)C)cc3)[C@@H]2CO)s1	-24	-31	107*	112*	52	-5	-2
C[C@@H]1CCCCO[C@@H](CN(C)C(=O)Nc2ccc(C(F)(F)F)cc2)[C@H](C)CN([C@@H](C)CO)C(=O)c2cc(NC(=O)Cc3ccccc3)ccc2O1	-46	3	122*	108*	93	26	43*
CC(C)NC(=O)Nc1ccc2c(c1)CC(=O)N([C@@H](C)CO)C[C@@H](C)[C@H](CN(C)S(=O)(=O)c1ccc(Cl)cc1)O2	-21	-3	42	.	.	.	.
C[C@@H]1CN([C@@H](C)CO)C(=O)c2cc(NC(=O)C3CC3)ccc2O[C@H]1CN(C)Cc1ccc(Cl)c(Cl)c1	-11	-4	57	.	.	.	.
COc1ccc(NC(=O)Nc2ccc3c(c2)C(=O)N([C@@H](C)CO)C[C@@H](C)[C@H](CN(C)Cc2ccc4c(c2)OCO4)OCCCC[C@@H](C)O3)cc1	-68	2	91	.	.	.	.
C[C@@H]1CN([C@@H](C)CO)C(=O)c2c(c3ccccc3n2C)-c2ccccc2CO[C@@H]1CN(C)S(=O)(=O)c1ccccc1	-30	.	27	.	.	.	.
C/C=C/c1ccc([C@H]2[C@H]3CN(S(=O)(=O)c4cccs4)CCCCN3[C@H]2CO)cc1	6	82	106*	106*	62	8	61*
CC(C)CC#Cc1ccc2c(c1)O[C@H](CN(C)Cc1ccc(F)cc1)[C@H](C)CN([C@H](C)CO)S2(=O)=O	-74	15	66	.	.	.	.
C[C@H]1CN([C@@H](C)CO)S(=O)(=O)c2ccc(C#Cc3ccccn3)cc2O[C@@H]1CN(C)Cc1ccc(F)cc1	-29	-4	130*	96*	79	42*	85*
C[C@H](CO)N1C[C@H](C)[C@@H](CN(C)C(=O)Nc2ccc(C(F)(F)F)cc2)OCCCC[C@H](C)Oc2ccc(NC(=O)Cc3ccccc3)cc2C1=O	-85*	-2	128*	108*	110*	13	?
COc1ccc(S(=O)(=O)N(C)C[C@@H]2Oc3ccc(NC(=O)Cc4ccccc4)cc3CC(=O)N([C@H](C)CO)C[C@H]2C)cc1	-18	-2	.	.	.	.	.
C[C@@H]1CN([C@H](C)CO)C(=O)c2ccccc2-c2ccccc2CO[C@@H]1CN(C)Cc1ccncc1	17	2	73	.	.	.	.
C[C@@H]1CN([C@@H](C)CO)C(=O)c2cc(NS(=O)(=O)c3cccs3)ccc2O[C@H]1CN(C)Cc1ccc(Oc2ccccc2)cc1	14	.	62	.	.	.	.
C[C@@H]1CN([C@@H](C)CO)C(=O)c2cc(NS(=O)(=O)c3ccccc3)ccc2O[C@@H](C)CCCCO[C@@H]1CN(C)C(=O)Nc1ccccc1	-56	.	.	.	.	.	.
COc1ccc(-c2cnc3c(c2)C(=O)N([C@@H](C)CO)C[C@@H](C)[C@@H](CN(C)C(=O)CN(C)C)O3)cc1	-1	-6	21	.	.	.	.
C[C@@H]1CN([C@H](C)CO)C(=O)c2cccc(NC(=O)Nc3ccc(F)cc3)c2O[C@H]1CN(C)Cc1ccc2c(c1)OCO2	-4	-13	31	.	.	.	.
COc1ccc2c3c(n(C)c2c1)[C@H](CO)N(C(=O)NC(C)C)CC31CN(Cc2nccs2)C1	-3	-14	.	.	.	.	.
C[C@@H]1CCCCO[C@H](CN(C)C(=O)Nc2ccc(C(F)(F)F)cc2)[C@H](C)CN([C@H](C)CO)C(=O)c2cc(NS(=O)(=O)c3cccs3)ccc2O1	-84*	12	98*	103*	112*	15	-1
Cc1ccc(S(=O)(=O)N(C)C[C@H]2OCCCC[C@H](C)Oc3ccc(NC(=O)NC(C)C)cc3C(=O)N([C@H](C)CO)C[C@@H]2C)cc1	-52	-2	0	.	.	.	.
C[C@@H]1CN([C@@H](C)CO)S(=O)(=O)c2ccc(C#CC(C)(C)O)cc2O[C@@H]1CN(C)Cc1ccc(-c2ccccc2)cc1	-6	7	121*	93	115*	5	103*
COc1ccc(-c2ccc([C@H]3[C@H](C#N)N(C(=O)c4cccc(F)c4)[C@H]3CO)cc2)cc1	?	3	106*	101*	111*	5	22
CCCNC(=O)[C@@H]1[C@@H](CO)[C@@H]2Cn3c(cccc3=O)[C@H]1N2CCC(F)(F)F	.	-3	94*	?	-26	11	-7
C[C@H]1CN([C@@H](C)CO)C(=O)c2cc(NC(=O)CCCCCC(=O)Nc3ccccc3N)ccc2O[C@@H]1CN(C)C(=O)Nc1ccc(C(F)(F)F)cc1	0	8	.	.	.	.	.
C[C@@H]1CCCCO[C@@H](CN(C)C(=O)Nc2ccccc2)[C@H](C)CN([C@@H](C)CO)C(=O)c2cc(NS(=O)(=O)c3ccc(Cl)cc3)ccc2O1	-17	1	?	108*	67	3	4
C/C=C/c1ccc2c(c1)O[C@@H](CN(C)S(=O)(=O)c1ccc(C)cc1)[C@@H](C)CN([C@@H](C)CO)S2(=O)=O	-51	-1	98*	108*	88	16	43*
C[C@H]1CN([C@@H](C)CO)C(=O)c2cc(NC(=O)C3CCCCC3)ccc2O[C@H]1CN(C)Cc1ccc(-c2ccccc2)cc1	-15	.	47	.	.	.	.

Bioassay records deposited in PubChem BioAssay by Broad Institute.
